Data reported in PubChem BioAssay AID784 (The Scripps Research Institute Molecular Screening Center, 2007).
Among all 30,000 compounds or so, about 130 (0.43%) were called active. The sample holds actives, similar compounds and a random draw of the others, so the mix is not that of the screen. Rule as the data show it: active = activation above about 65%; inactive = the rest.

What follows are molecules tested against Lysosomal acid glucosylceramidase (Homo sapiens) (UniProt P04062) (assay: GBA activity enhancers in patient fibroblasts, primary screen, cell-based (AID 784;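 also: 0% = vehicle wells and 100% = positive control wells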)). Details: L444P Gaucher fibroblasts, 4-MU-glucoside fluorescence, 3 days; at 10 µM; active compounds read high.
Chain of Lysosomal acid glucosylceramidase (Homo sapiens) (P04062 whole entry L483P): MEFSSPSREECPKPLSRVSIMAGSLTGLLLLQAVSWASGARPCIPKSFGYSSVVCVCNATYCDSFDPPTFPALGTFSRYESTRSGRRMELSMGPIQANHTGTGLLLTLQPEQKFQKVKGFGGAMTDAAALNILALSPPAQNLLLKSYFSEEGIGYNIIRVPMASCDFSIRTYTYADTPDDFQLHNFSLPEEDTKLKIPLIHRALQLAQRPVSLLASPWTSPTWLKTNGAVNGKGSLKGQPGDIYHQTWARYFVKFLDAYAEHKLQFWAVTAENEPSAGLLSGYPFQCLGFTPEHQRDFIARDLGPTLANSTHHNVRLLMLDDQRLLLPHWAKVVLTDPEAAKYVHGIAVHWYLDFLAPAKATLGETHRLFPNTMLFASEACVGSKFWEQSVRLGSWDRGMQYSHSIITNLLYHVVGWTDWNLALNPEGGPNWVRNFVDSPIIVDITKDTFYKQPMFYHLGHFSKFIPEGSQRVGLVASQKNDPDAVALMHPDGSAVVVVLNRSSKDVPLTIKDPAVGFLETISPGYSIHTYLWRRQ
For CCn1c(COc2ccc(OC)cc2)nnc1SCC(=O)Nc1cc(OC)ccc1OC, the activation was -5.85% (inactive).
COc1ccccc1N1CCN(C(=O)CSc2nnc(-c3ccoc3C)o2)CC1 was tested, and the activation was 7.59% (inactive).
With Cc1c(C)c2cc3c4c(oc3c(C)c2oc1=O)CCCC4 the activation was 102% (active).
Cc1cc(NC(=O)COC(=O)c2ccc(F)c(S(=O)(=O)N3CCOCC3)c2)no1 was tested, and the activation was -7.98% (inactive).
For Cc1cccc(OCc2nnc(SCn3nnc4ccccc4c3=O)o2)c1, the activation was 4.49% (inactive).
COc1ccc(C(=O)CSc2nccc(=O)[nH]2)cc1 was tested, and the activation was -9.63% (inactive).
CCC12CN3CC(CC)(CN(C1)C31C(=O)N(C)c3ccc(C)cc31)C2=O (stereo not given) was tested, and the activation was -17.4% (inactive).
Cc1cccc(N2CC(C)Cn3c2nc2c3c(=O)n(CC(=O)OCc3ccccc3)c(=O)n2C)c1 (stereo not given) was tested, and the activation was -17.9% (inactive).
In the case of CCOc1cc(CO)ccc1OCC(=O)N1CCCCC1, the activation is reported as 38.3% (inactive).
In the case of CCC(C)(C)NC(=O)C(c1cccn1C)N(Cc1ccc(C)cc1)C(=O)Cn1nnc2ccccc21 (stereo not given), the activation is reported as -4.98% (inactive).
C=C(C)c1cccc(C(C)(C)NC(=O)N2CCN(c3ncccn3)CC2)c1 was tested, and the activation was 0.53% (inactive).
For CC1(C)SC2c3ccccc3C(=O)N2[C@@H]1C(=O)NCc1ccco1 (stereo not given in full), the activation was -2.64% (inactive).
For COc1ccc(Br)cc1S(=O)(=O)N1CCN=C1C, the activation was -8.13% (inactive).
CCC(C)Sc1nc2c(c(=O)[nH]c(=O)n2C)n1CC(O)COc1cccc2ccccc12 (stereo not given) was tested, and the activation was -21% (inactive).
In the case of Cn1c(=O)c2c(nc(CN3CCOCC3)n2Cc2ccccc2)n(C)c1=O, the activation is reported as -2.48% (inactive).
Cc1nc2nc3c(cn2n1)C(=O)CC(c1ccccc1)C3 (stereo not given) was tested, and the activation was -10.1% (inactive).
For COC(=O)c1cn(-c2ccccc2)nc1-c1cccnc1, the activation was 64.9% (inactive).
C=CCn1c(N)c(S(=O)(=O)c2cccs2)c2nc3ccccc3nc21 was tested, and the activation was -13.8% (inactive).
For O=C(OCc1nnc(-c2ccccc2)o1)c1ccc2c(c1)C(=O)N(CCc1ccccc1)C2=O, the activation was -2.93% (inactive).
With CCOC(=O)c1sc(/N=C/Nc2nc(C)c(C(=O)OCC)s2)nc1C the activation was -5.05% (inactive).
For CC(c1ccccc1)n1c(NCCCn2ccnc2)nc2c1c(=O)[nH]c(=O)n2C (stereo not given), the activation was -10.3% (inactive).
Cc1ccc(C(=O)CSc2nc3ccccc3c(=O)n2N)o1 was tested, and the activation was -3.06% (inactive).
COc1ccccc1OCCC(=O)OCC(=O)NC(=O)NC(C)(C)C was tested, and the activation was 4.86% (inactive).
With Cc1ccc(OCc2nc(C#N)c(N3CCCC3)o2)cc1 the activation was -34.7% (inactive).
Cc1ccsc1CNn1cnnc1SCc1ccccc1F was tested, and the activation was -2.23% (inactive).
In the case of COC(=O)[C@@H](NC(=O)NCc1cccc(OC)c1)C(C)C, the activation is reported as -5.38% (inactive).
For COC(=O)CCSc1nccn1Cc1ccccc1, the activation was -3.3% (inactive).
For CN(C(=O)c1ccno1)c1nnc(-c2cccnc2)s1, the activation was -12.7% (inactive).
For CC(C)Cn1c(N)c(C(=O)NCc2cccs2)c2nc3ccccc3nc21, the activation was 73.7% (active).
For O=C(COc1ccccc1)N1CCc2ccccc2C1, the activation was -2.86% (inactive).
CC1(c2ccccc2Cl)NC(=O)N(CC(=O)NC(=O)NCc2ccco2)C1=O (stereo not given) was tested, and the activation was -9.6% (inactive).
For Cc1cccc2nc(CNc3ccc(F)cc3)cn12, the activation was -22.2% (inactive).
For CS(=O)(=O)N(CC(=O)N1CCN(Cc2ccc3c(c2)OCO3)CC1)c1ccc2c(c1)OCO2, the activation was -6.7% (inactive).
For CCOC(=O)c1cc2c(n(-c3ccc(C)cc3)c1=O)CCCC2=O, the activation was -11% (inactive).
CCCc1nnc(NC(=O)CN2C(=O)c3ccccc3S2(=O)=O)s1 was tested, and the activation was -21.6% (inactive).
With Cc1cc(C)c2c(c1)cc(C)c1nnc(SCC(=O)Nc3cc(C)on3)n12 the activation was -30.3% (inactive).
O=C(O)Cc1ccc(NC(=O)c2cccs2)cc1 was tested, and the activation was -9.31% (inactive).
For CCCSC1=C(C#N)C(c2ccccc2C)C(C(=O)OC)C(=O)N1 (stereo not given), the activation was -16.4% (inactive).
For COc1ccc(-c2csc(N3CCN(Cc4ccc5c(c4)OCO5)CC3)n2)cc1, the activation was -17.4% (inactive).
In the case of Cc1nnc(NC2=NCCCCC2)o1, the activation is reported as 8.3% (inactive).
In the case of COc1cccc(N(CC(=O)Nc2cccc(F)c2)S(C)(=O)=O)c1, the activation is reported as 4.09% (inactive).
For CCOc1ncccc1C(=O)OCc1cn2cc(Cl)ccc2n1, the activation was 2.09% (inactive).
With O=C(O)c1ccc(NS(=O)(=O)c2cccc3nsnc23)cc1 the activation was 1.35% (inactive).
For O=C1CN(C(=O)COC(=O)C2CC(=O)N(Cc3ccco3)C2)c2ccccc2N1 (stereo not given), the activation was 4.58% (inactive).
With Nn1c(SCC(=O)NC(=O)NC2CCCC2)nnc1-c1ccccc1F the activation was 2.97% (inactive).
For C=C(C)Cn1c(SCC(=O)NCc2ccco2)nc2sc3c(c2c1=O)CCC3, the activation was -21.3% (inactive).
CCc1c(C)sc(NC(=O)OC)c1C(=O)N1CCOCC1 was tested, and the activation was -9.88% (inactive).
With COc1ccc(C(=O)Cn2nnc(-c3ccc(N4CCOCC4)cc3)n2)cc1OC the activation was -17.5% (inactive).
With COC(=O)c1sc(NC(=O)c2csc3c2CCCC3)nc1C the activation was 67.1% (active).
For Cc1nn(-c2ccccc2)c(C)c1C(=O)OCC(=O)NC(=O)NC1CCCCC1, the activation was 59.8% (inactive).
For O=C(COC(=O)c1ccc(Oc2ccccc2)cc1)Nc1nnc(-c2ccccc2)o1, the activation was -9.15% (inactive).
For CC1Cc2ccccc2N1C(=O)Cn1cnc2ccccc2c1=O (stereo not given), the activation was -14.5% (inactive).
For O=C(Nc1nc2cc3c(cc2s1)OCCO3)c1cccc(S(=O)(=O)N2CCOCC2)c1, the activation was 0.12% (inactive).
For O=C(COc1ccc2c3c(c(=O)oc2c1)CCC3)NC1CCCCC1, the activation was 9.84% (inactive).
For O=C(Nc1ccccc1)c1cccnc1Nc1ccccc1, the activation was -10.1% (inactive).
In the case of CC(=O)N1CCC(C(=O)Nc2nc(-c3ccccc3)ns2)CC1, the activation is reported as -7.15% (inactive).
With O=C(NCc1ccccn1)c1cc2ccccc2oc1=O the activation was -7.53% (inactive).
In the case of CN(C(=O)CSc1nnnn1-c1ccccc1)C1CCCCC1, the activation is reported as -16.5% (inactive).
For CCS(=O)(=O)N1CCN(C(=O)c2cccs2)CC1, the activation was -24.4% (inactive).
O=C(CN(CC1CCCO1)C(=O)CNS(=O)(=O)c1ccccc1)NCc1ccccc1 (stereo not given) was tested, and the activation was -28.7% (inactive).
